Test results from PubChem BioAssay (EPA / NIEHS).
Inconclusive results are not listed. The source made the active and inactive calls. Rule for the calls, unless noted: active = hit-call score of the fitted dose curve at least 0.9, where 1 is the maximum; inactive = score below 0.9.

What was measured:
[1] = read-out: Intercellular Adhesion Molecule 1 (ICAM1), ICAM1 (gene 3383); test: BSK_3C_ICAM1: BioMAP Diversity Plus: 3C Assay for Intercellular Adhesion Molecule 1 (ICAM1) Biomarker Activity (AID 2283003); conditions: primary human endothelial cells (HUVEC); actives raise or lower the signal
Procedure, shortened: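 Chemicals are dosed onto primary human umbilical vein endothelium (3C system). After 24 h, ICAM-1 is measured by ELISA, and responses are fitted bidirectionally relative to DMSO.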

[2] = BSK_3C_Proliferation: Cell Proliferation Assessment in the BioMAP Diversity Plus: 3C Assay (AID 2283006); conditions: primary human endothelial cells (HUVEC);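 for AC50: potency may reflect either rise or fall in cell number versus DMSO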
Procedure, shortened: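 Cells (human umbilical vein endothelial, sub-confluent) receive test chemical; after 48 h they are fixed in 10% trichloroacetic acid, stained with 0.1% SRB and read at 560 nm. Activity is referenced to DMSO, fitting increases and decreases.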

[3] = biological target: human RAR-related Orphan Receptor beta (RORb), RORB (gene 6096) (UniProt Q92753); test: ATG_RORb_TRANS: Attagene TRANS-FACTORIAL HepG2 Assay for human RAR-related Orphan Receptor beta (RORb) (AID 2283010; active = hit-call score of the fitted dose curve at least 0.9, where 1 is the maximum)
Chain of human RAR-related Orphan Receptor beta (RORb), RORB (gene 6096) (Q92753 whole entry, looked up, the tested form may be a part): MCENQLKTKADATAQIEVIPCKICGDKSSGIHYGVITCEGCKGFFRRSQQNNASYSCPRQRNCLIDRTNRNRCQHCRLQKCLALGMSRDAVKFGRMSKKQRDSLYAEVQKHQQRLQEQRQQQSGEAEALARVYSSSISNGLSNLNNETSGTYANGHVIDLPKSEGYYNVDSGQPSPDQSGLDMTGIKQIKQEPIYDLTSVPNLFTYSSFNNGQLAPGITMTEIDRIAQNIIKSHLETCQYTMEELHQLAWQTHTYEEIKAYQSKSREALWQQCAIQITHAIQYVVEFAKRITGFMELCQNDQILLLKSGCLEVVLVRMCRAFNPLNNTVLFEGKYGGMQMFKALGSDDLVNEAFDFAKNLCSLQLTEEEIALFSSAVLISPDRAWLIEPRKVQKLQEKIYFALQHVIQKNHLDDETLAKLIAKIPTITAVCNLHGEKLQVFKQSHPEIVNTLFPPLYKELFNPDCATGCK
Procedure, shortened: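 Transfect HepG2 with multiple GAL4-UAS reporter transcription units; dose chemicals for 24 h; isolate RNA, reverse-transcribe and PCR-amplify reporter sequences; label, digest and resolve fragments by capillary electrophoresis; fit increases relative to DMSO.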

[4] = biological target: human Retinoid X Receptor beta (RXRb), RXRB (gene 6257) (UniProt P28702); test: ATG_RXRb_TRANS: Attagene TRANS-FACTORIAL HepG2 Assay for human Retinoid X Receptor beta (RXRb) (AID 2283013; active = hit-call score of the fitted dose curve at least 0.9, where 1 is the maximum)
Chain of human Retinoid X Receptor beta (RXRb), RXRB (gene 6257) (P28702 whole entry, looked up, the tested form may be a part): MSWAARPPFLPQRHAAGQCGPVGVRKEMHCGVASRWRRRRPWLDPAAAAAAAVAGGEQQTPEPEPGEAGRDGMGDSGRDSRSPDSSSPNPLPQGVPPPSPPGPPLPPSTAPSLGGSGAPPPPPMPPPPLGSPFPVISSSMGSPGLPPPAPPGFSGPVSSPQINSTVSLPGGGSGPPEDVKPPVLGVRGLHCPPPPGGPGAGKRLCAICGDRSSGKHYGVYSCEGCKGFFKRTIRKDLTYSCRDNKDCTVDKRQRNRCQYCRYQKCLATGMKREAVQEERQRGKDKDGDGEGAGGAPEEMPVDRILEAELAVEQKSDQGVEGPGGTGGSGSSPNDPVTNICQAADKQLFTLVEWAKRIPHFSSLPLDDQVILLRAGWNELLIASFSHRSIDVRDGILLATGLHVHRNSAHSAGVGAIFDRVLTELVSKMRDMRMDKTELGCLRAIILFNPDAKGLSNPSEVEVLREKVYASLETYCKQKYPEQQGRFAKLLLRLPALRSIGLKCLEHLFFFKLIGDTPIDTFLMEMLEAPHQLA
Procedure, shortened: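 Chimeric receptor-Gal4 activity was assessed in transiently transfected human HepG2 cells after 24 h exposure. Transcripts from GAL4-UAS reporters were quantified by fluorescent RT-PCR and capillary electrophoresis, with DMSO as negative control and baseline.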

[5] = read-out: E-selectin (Homo sapiens) (UniProt P16581); test: BSK_3C_Eselectin: BioMAP Diversity Plus: 3C Assay for Eselectin Biomarker Activity (AID 2283015); conditions: primary human endothelial cells (HUVEC); actives raise or lower the signal;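 note: cell surface E-selectin protein quantified by ELISA 24 h after dosing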
Procedure, shortened: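 HUVEC, 3C stimulation; compound exposure 24 h; E-selectin by ELISA; gain- or loss-of-signal fitted bidirectionally vs DMSO baseline.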

[6] = read-out: Interleukin-1 alpha (IL1a), IL1A (gene 3552); test: BSK_BE3C_IL1a: BioMAP Diversity Plus: BE3C Assay for Interleukin-1 alpha (IL1a) Biomarker Activity (AID 2283016); conditions: primary human bronchial epithelial cells; actives raise or lower the signal
Procedure, shortened: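 Signal from IL-1a ELISA, taken 24 h after chemical dosing of human bronchial epithelial cells, is compared with DMSO as baseline using bidirectional curve fitting.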

[7] = read-out: Monocyte Chemoattractant Protein-1 (MCP1), CCL2 (gene 6347); test: BSK_3C_MCP1: BioMAP Diversity Plus: 3C Assay for Monocyte Chemoattractant Protein-1 (MCP1) Biomarker Activity (AID 2283017); conditions: primary human endothelial cells (HUVEC); actives raise or lower the signal
Procedure, shortened: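 HUVEC, 3C system; 24 h chemical exposure; MCP-1 by ELISA; bidirectional curve fit vs DMSO baseline.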

[8] = read-out: Monocyte Chemoattractant Protein-1 (MCP1), CCL2 (gene 6347); test: BSK_4H_MCP1: BioMAP Diversity Plus: 4H Assay for Monocyte Chemoattractant Protein-1 (MCP1) Biomarker Activity (AID 2283018); conditions: primary human endothelial cells (HUVEC); actives raise or lower the signal
Procedure, shortened: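 Endothelial cells from umbilical vein were treated with test chemical, then after 24 h MCP-1 levels were quantified by ELISA; endpoint values came from bidirectional fitting with DMSO as baseline of activity.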

[9] = read-out: Human Leukocyte Antigen - DR isotype (HLADR), HLA-DRA (gene 3122); test: BSK_3C_HLADR: BioMAP Diversity Plus: 3C Assay for Human Leukocyte Antigen - DR isotype (HLADR) Biomarker Activity (AID 2283019); conditions: primary human endothelial cells (HUVEC); actives raise or lower the signal
Procedure, shortened: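 HUVEC, 3C stimulation, 24 h post-dose; HLA-DR by ELISA; bidirectional curve fit vs DMSO baseline; gain or loss of signal scored.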

[10] = read-out: Interleukin-8 (IL8), CXCL8 (gene 3576); test: BSK_3C_IL8: BioMAP Diversity Plus: 3C Assay for Interleukin-8 (IL8) Biomarker Activity (AID 2283020); conditions: primary human endothelial cells (HUVEC); actives raise or lower the signal
Procedure, shortened: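 Endothelial primary cells of human umbilical vein origin are dosed with chemical; after 24 h the IL-8 biomarker is measured by ELISA, and concentration–response is fitted in both directions versus DMSO.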

[11] = read-out: Monokine induced gamma interferon (MIG), CXCL9 (gene 4283); test: BSK_3C_MIG: BioMAP Diversity Plus: 3C Assay for Monokine induced gamma interferon (MIG) Biomarker Activity (AID 2283021); conditions: primary human endothelial cells (HUVEC); actives raise or lower the signal
Procedure, shortened: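 Endothelial primary cells (human umbilical vein) are dosed with test chemical in the 3C system. MIG levels are measured by ELISA at 24 h and fitted in both directions relative to DMSO.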

[12] = biological target: human Peroxisome Proliferator-activated Receptor delta (PPARd), PPARD (gene 5467) (UniProt Q03181); test: ATG_PPARd_TRANS: Attagene TRANS-FACTORIAL HepG2 Assay for human Peroxisome Proliferator-activated Receptor delta (PPARd) (AID 2283002; active = hit-call score of the fitted dose curve at least 0.9, where 1 is the maximum)
Chain of human Peroxisome Proliferator-activated Receptor delta (PPARd), PPARD (gene 5467) (Q03181 whole entry, looked up, the tested form may be a part): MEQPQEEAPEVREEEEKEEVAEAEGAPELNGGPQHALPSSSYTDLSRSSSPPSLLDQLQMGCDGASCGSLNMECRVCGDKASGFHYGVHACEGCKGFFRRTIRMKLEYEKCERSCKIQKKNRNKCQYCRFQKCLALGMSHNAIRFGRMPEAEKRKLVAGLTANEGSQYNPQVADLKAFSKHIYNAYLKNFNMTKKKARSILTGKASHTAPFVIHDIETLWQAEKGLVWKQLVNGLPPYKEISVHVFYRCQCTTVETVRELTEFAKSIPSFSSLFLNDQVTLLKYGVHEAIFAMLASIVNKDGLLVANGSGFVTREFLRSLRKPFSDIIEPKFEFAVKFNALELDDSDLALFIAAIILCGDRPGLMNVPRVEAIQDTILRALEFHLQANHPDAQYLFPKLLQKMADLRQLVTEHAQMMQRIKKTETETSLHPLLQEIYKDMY
Procedure, shortened: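 Transient HepG2 transfection (multiple GAL4-UAS RTUs, chimeric receptor-Gal4); 24 h dosing; total RNA → oligo(dT) RT → PCR → 6-FAM primer extension → HpaI cut → CE. Positive direction vs DMSO.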

[13] = biological target: Peroxisome proliferator-activated receptor gamma (Homo sapiens) (UniProt P37231); test: ATG_PPARg_TRANS: Attagene TRANS-FACTORIAL HepG2 Assay for human Peroxisome Proliferator-activated Receptor-gamma (PPARg) (AID 2283007; active = hit-call score of the fitted dose curve at least 0.9, where 1 is the maximum)
Chain of Peroxisome proliferator-activated receptor gamma (Homo sapiens) (P37231 whole entry, looked up, the tested form may be a part): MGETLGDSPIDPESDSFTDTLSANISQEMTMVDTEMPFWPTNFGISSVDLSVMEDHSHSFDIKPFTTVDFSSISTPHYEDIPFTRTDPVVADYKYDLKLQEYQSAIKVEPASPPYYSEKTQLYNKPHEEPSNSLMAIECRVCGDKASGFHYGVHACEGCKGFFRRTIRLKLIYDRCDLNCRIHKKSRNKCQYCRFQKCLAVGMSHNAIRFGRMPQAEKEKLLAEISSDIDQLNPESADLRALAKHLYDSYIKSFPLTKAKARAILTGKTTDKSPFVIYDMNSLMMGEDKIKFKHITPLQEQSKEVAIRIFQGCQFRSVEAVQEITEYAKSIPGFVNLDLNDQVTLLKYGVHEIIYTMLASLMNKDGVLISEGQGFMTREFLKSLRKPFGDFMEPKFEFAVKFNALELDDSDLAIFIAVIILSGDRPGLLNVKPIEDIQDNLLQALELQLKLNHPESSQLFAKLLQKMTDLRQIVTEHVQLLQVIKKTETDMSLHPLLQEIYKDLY
Procedure, shortened: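 Read-out: reporter mRNA induction, detected by fluorescence after RT-PCR and capillary electrophoresis. Transiently transfected human HepG2 liver cells carrying a chimeric NR-Gal4 construct were dosed for 24 h; activity was fitted upward relative to DMSO.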

[14] = biological target: Nuclear receptor subfamily 1 group I member 2 (Homo sapiens) (UniProt O75469); test: ATG_PXR_TRANS: Attagene TRANS-FACTORIAL HepG2 Assay for human Pregnane X Receptor (PXR) (AID 2283008; active = hit-call score of the fitted dose curve at least 0.9, where 1 is the maximum)
Chain of Nuclear receptor subfamily 1 group I member 2 (Homo sapiens) (O75469 whole entry, looked up, the tested form may be a part): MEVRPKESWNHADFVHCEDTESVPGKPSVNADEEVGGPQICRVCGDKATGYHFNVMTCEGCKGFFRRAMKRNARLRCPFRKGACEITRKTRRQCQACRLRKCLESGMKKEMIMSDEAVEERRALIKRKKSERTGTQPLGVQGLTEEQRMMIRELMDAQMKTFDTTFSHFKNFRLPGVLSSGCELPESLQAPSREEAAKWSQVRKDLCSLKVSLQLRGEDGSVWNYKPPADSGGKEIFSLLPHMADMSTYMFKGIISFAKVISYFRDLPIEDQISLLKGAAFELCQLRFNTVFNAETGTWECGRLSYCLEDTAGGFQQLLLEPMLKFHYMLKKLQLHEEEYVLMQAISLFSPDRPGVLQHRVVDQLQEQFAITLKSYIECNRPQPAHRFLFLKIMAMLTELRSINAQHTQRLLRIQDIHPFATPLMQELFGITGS
Procedure, shortened: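 Trans-factorial format: exogenous NR-Gal4 fusion activity, not endogenous factor, in transfected human HepG2 liver cells. After 24 h dosing, RNA isolated, reverse-transcribed, amplified and resolved by capillary electrophoresis; induction scored versus DMSO.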

[15] = biological target: human Retinoic Acid Receptor beta (RARb), RARB (gene 5915) (UniProt P10826); test: ATG_RARb_TRANS: Attagene TRANS-FACTORIAL HepG2 Assay for human Retinoic Acid Receptor beta (AID 2283004; active = hit-call score of the fitted dose curve at least 0.9, where 1 is the maximum)
Chain of human Retinoic Acid Receptor beta (RARb), RARB (gene 5915) (P10826 whole entry, looked up, the tested form may be a part): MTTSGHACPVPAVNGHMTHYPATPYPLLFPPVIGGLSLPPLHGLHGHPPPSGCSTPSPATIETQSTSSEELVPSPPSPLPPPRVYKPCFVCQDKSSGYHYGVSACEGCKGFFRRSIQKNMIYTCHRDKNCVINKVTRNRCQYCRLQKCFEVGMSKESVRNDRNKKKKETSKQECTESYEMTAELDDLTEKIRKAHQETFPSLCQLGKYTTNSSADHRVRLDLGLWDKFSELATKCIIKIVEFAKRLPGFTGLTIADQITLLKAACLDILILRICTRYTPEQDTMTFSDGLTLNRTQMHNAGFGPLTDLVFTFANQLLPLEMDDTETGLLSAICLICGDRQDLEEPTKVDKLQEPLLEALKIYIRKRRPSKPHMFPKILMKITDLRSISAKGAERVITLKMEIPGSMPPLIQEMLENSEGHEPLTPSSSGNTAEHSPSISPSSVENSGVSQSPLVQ
Procedure, shortened: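 Readout is reporter mRNA induction: RNA reverse-transcribed, PCR-amplified, FAM-labelled, HpaI-cut and resolved by capillary electrophoresis. Transiently transfected HepG2 cells carrying exogenous NR–Gal4 chimeras were dosed for 24 h; activity fitted upward relative to DMSO.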

[16] = biological target: human Thyroid Receptor alpha (THRa1), THRA (gene 7067) (UniProt P10827); test: ATG_THRa1_TRANS: Attagene TRANS-FACTORIAL HepG2 Assay for human Thyroid Receptor alpha (THRa1) (AID 2283014; active = hit-call score of the fitted dose curve at least 0.9, where 1 is the maximum)
Chain of human Thyroid Receptor alpha (THRa1), THRA (gene 7067) (P10827 whole entry, looked up, the tested form may be a part): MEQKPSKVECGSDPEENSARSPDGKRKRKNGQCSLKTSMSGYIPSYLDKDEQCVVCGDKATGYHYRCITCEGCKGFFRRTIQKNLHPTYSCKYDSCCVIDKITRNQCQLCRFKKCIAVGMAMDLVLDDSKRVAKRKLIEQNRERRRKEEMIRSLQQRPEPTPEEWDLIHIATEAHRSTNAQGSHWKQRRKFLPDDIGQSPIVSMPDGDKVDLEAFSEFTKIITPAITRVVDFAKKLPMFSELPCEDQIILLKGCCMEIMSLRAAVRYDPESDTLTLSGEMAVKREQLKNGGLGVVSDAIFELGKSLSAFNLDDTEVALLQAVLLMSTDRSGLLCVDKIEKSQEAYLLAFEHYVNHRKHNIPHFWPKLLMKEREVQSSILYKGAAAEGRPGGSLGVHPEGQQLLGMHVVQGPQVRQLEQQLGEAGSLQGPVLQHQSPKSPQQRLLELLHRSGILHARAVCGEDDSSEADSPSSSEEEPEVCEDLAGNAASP
Procedure, shortened: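 Transient HepG2 transfection, NR-Gal4 chimera driving GAL4-UAS reporters; 24 h compound exposure; total RNA, oligo(dT) RT, PCR, fluorescent primer extension, capillary electrophoresis. Upward direction vs DMSO control.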

[17] = biological target: human RAR-related Orphan Receptor gamma (RORg), RORC (gene 6097) (UniProt P51449); test: ATG_RORg_TRANS: Attagene TRANS-FACTORIAL HepG2 Assay for human RAR-related Orphan Receptor gamma (RORg) (AID 2283011; active = hit-call score of the fitted dose curve at least 0.9, where 1 is the maximum)
Chain of human RAR-related Orphan Receptor gamma (RORg), RORC (gene 6097) (P51449 whole entry, looked up, the tested form may be a part): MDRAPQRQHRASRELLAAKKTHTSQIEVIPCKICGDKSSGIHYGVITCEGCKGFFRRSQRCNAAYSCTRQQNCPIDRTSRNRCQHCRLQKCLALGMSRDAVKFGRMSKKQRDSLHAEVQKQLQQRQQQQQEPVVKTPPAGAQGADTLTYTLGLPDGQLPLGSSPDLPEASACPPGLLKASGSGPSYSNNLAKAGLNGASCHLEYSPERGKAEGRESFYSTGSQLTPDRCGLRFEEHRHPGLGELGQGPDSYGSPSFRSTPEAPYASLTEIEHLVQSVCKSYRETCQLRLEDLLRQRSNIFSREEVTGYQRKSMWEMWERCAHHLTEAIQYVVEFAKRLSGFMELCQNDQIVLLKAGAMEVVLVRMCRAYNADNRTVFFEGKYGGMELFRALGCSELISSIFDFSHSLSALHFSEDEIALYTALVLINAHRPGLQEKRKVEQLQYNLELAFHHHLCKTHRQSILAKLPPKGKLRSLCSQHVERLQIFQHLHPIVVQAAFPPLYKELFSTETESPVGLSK
Procedure, shortened: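 Transient MRTU transfection of HepG2 (TRANS format, exogenous NR-Gal4 chimera). 24 h dosing. Total RNA → oligo(dT) RT → PCR → 6-FAM labelling → HpaI cut → CE. Gain vs DMSO.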

[18] = biological target: Retinoic acid receptor RXR-alpha (Homo sapiens) (UniProt P19793); test: ATG_RXRa_TRANS: Attagene TRANS-FACTORIAL HepG2 Assay for human Retinoid X Receptor alpha (RXRa) (AID 2283012; active = hit-call score of the fitted dose curve at least 0.9, where 1 is the maximum)
Chain of Retinoic acid receptor RXR-alpha (Homo sapiens) (P19793 whole entry, looked up, the tested form may be a part): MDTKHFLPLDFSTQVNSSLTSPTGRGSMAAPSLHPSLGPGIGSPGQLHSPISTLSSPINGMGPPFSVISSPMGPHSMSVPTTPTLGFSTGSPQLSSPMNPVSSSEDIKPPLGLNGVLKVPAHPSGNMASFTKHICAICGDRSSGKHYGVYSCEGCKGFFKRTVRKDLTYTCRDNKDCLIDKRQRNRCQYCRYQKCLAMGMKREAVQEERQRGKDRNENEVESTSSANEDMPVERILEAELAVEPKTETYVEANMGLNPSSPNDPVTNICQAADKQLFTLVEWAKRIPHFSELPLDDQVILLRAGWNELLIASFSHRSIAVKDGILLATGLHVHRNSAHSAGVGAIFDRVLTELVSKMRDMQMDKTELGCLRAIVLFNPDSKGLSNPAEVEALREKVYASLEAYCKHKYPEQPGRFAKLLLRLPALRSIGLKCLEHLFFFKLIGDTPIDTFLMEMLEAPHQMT
Procedure, shortened: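 Measures exogenous chimeric NR-GAL4 activity in transfected HepG2 liver cells after 24 h of dosing. Induced reporter mRNA was detected by RT-PCR with capillary electrophoresis, and gain of signal was analysed against DMSO.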

Measured: AC50

Chain of E-selectin (Homo sapiens) (P16581 whole entry, looked up): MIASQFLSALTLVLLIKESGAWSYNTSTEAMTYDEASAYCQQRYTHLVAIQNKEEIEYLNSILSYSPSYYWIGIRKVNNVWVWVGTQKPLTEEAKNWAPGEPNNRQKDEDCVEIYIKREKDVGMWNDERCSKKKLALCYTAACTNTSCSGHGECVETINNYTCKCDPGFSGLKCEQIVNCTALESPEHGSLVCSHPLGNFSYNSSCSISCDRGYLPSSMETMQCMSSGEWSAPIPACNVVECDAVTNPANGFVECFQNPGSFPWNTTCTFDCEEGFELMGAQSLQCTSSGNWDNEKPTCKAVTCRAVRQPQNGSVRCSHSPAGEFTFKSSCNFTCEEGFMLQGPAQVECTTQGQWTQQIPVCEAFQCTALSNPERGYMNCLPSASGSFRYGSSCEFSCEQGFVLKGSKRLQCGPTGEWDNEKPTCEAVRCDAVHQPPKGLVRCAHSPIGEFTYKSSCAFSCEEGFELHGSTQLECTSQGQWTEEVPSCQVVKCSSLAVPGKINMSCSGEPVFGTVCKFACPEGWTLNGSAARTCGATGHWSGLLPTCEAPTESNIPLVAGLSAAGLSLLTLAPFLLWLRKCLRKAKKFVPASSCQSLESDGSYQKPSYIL

CCCCCCCCCCCCCCCCCC(=O)OCC(CC)CCCC (stereo unspecified)
inactive: [1] | [2] | [3] | [4] | [5] | [6] | [7] | [8] | [9] | [10] | [11]

C[Si](O[Si](C)(C)C)O[Si](C)(C)C
active: [4] 61.7 µM
inactive: [12] | [13] | [14]

CNC[C@H](O)c1cccc(O)c1
inactive: [1] | [15] | [2] | [14] | [3] | [16] | [6] | [7] | [8] | [9] | [10] | [11]
active: [4] 33.9 µM

CC1=CC(=O)NS(=O)(=O)O1
inactive: [12] | [17] | [4] | [16]

COc1cc(C=O)ccc1OC(=O)C(C)C
inactive: [1] | [15] | [2] | [13] | [14] | [3] | [18] | [4] | [16] | [6] | [7] | [8] | [9] | [10] | [11]

CC(=O)O[C@H](CC(=O)[O-])C[N+](C)(C)C
inactive: [12] | [13] | [16]

CC(=O)Nc1ccc(C)cc1C
inactive: [12] | [14] | [3] | [17] | [18] | [16]

CCCCC(CC)COCCC#N (stereo unspecified)
inactive: [1] | [13] | [14] | [17] | [6] | [8] | [10] | [11]
active: [2] 20 µM | [4] 51.1 µM | [7] 20 µM | [9] 20 µM

O=[N+]([O-])c1cc(C(F)(F)F)ccc1Cl
inactive: [1] | [2] | [13] | [14] | [6] | [7] | [8] | [9] | [10] | [11]

CN(C)c1ccc(O)c2c1C[C@H]1C[C@H]3[C@H](N(C)C)C(=O)C(C(N)=O)=C(O)[C@@]3(O)C(=O)C1=C2O
inactive: [12] | [14] | [3] | [4]

CC(c1cc2ccccc2s1)N(O)C(N)=O (stereo unspecified)
inactive: [12] | [14] | [18] | [16]
